# Reference: PubChem BioAssay AID588397 (National Center for Advancing Translational Sciences (NCATS), 2011)
# Several values for one entry are separate records, joined by “and”; a condition that tells them apart may be missing. Equal values may be shown once. In all, about 1,300 compounds went through this assay and about 1,000 (77%) were called active. Another 7% or so got no clear call; they are omitted. Calls come from the whole dose curve; as a rule, active = well fitted inhibition curve with a large enough effect; inconclusive = small, poorly fitted or top-dose-only effect; inactive = no such curve, though single readings can be large or run the other way. The set was probably picked from earlier hits. The list shows a part of the results.
# Assay: qHTS of small molecules that selectively kill Giardia lamblia: Hit Validation.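 Note: viability measured as ATP content by luminescence so killing lowers signal; trophozoites exposed to compounds for 48 h anaerobically at 37 °C; nearly all actives have a fitted effect of over 65% in size.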
# Settings: Giardia lamblia trophozoite viability, dose-response; series mostly up to 38.3 µM
# In short: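 Killing of trophozoites was scored by loss of ATP luminescence after a 48 hrs anaerobic exposure to compounds at 37 deg C, using 100 cells per well.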
# Potency is the fitted concentration of half-maximal effect.
row,SMILES,Potency
1,O=C(Nc1ccc(S(=O)(=O)N2CCCC2)cc1)c1ccc([N+](=O)[O-])o1,1.16 µM (active)
2,CC(Oc1cccnc1[N+](=O)[O-])C(=O)Nc1cccc(Cl)c1 (stereo not given),3.65 µM (active)
3,COCc1nnc(NC(=O)c2ccc(Cl)cc2[N+](=O)[O-])s1,2.59 µM (active)
4,COc1ccc(-n2nc([N+](=O)[O-])c(=NCCc3ccc(Cl)cc3)n2O)cc1,1.45 µM (active)
5,NC(=O)c1ccc(NC(=O)COc2ccc([N+](=O)[O-])cc2Cl)cc1,1.16 µM (active)
6,CCOC(=O)C1=C(C)N=c2s/c(=C/c3cccc([N+](=O)[O-])c3O)c(=O)n2C1c1ccc(OC)cc1OC (stereo not given),1.83 µM (active)
7,CC1CC(C)CN(C(=O)/C=C/c2ccc([N+](=O)[O-])s2)C1 (stereo not given),4.6 µM (active)
8,COC(=O)Nc1nc2ccc(SC(C)C)cc2[nH]1,0.365 µM (active)
9,COCCn1c(C)cc(/C=C2/SC(=O)N(C(C)C(=O)OC)C2=O)c1C (stereo not given),5.79 µM (active)
10,CC1CCN(c2ccc(-c3ccc(NC(=O)C(F)(F)F)cc3)nn2)CC1,1.83 µM (active)
11,CN(C(=O)CN1CCN(c2ccc([N+](=O)[O-])cn2)CC1)c1ccccc1,4.1 µM (active)
12,COc1ccc(-n2nc([N+](=O)[O-])c(=NCc3ccc4c(c3)OCO4)n2O)cc1,14.5 µM (active)
13,O=S(=O)(c1ccccc1)N1CCN(S(=O)(=O)c2ccccc2)CC1,inactive
14,O=[n+]1c2c(n([O-])c3cc(Cl)ccc31)CCCC2,4.6 µM (active)
15,C/C(=N/NC(=O)C(O)(c1ccccc1)c1ccccc1)c1ccc([N+](=O)[O-])o1,0.365 µM (active)
16,CCOc1ccc2nc(NC(=O)c3c([N+](=O)[O-])cnn3CC)sc2c1,1.83 µM (active)
17,Cc1ccc(C(=O)Nc2ccc3c(c2)OCCO3)o1,7.29 µM (active)
18,NC(=O)c1c(NC(=O)c2ccc([N+](=O)[O-])o2)sc2c1CCCC2,0.65 µM (active)
19,COc1cc(/C=C2\SC(=O)N(Cc3ccc(Cl)cc3)C2=O)cc([N+](=O)[O-])c1O,1.63 µM (active)
20,CCN(CC)/[N+]([O-])=N/Oc1ccc([N+](=O)[O-])cc1[N+](=O)[O-],4.1 µM (active)
21,COC(=O)c1ccc(Nc2ccc3nonc3c2[N+](=O)[O-])cc1,2.05 µM (active)
22,CC(C)C(=O)N1CCN(c2ccccc2NC(=O)c2ccc([N+](=O)[O-])o2)CC1,1.16 µM (active)
23,O=C(COc1cccnc1[N+](=O)[O-])Nc1ccc(Cl)cc1F,1.83 µM (active)
24,CC(NCCN(C)C)C1CCC2C3CCc4cc(O)ccc4C3CCC12C (stereo not given),1.16 µM (active)

row,SMILES,Potency
1,COc1ccc(-c2cc3nc[nH]c(=O)c3s2)cc1,4.6 µM (active)
2,CCOC(=O)c1c(NC(=O)CS(=O)(=O)c2cn(CC)c3ccccc23)sc2c1CCCCC2,inactive
3,CC[C@]1(C(=O)OC)[C@H]2C(=O)N(C)C(=O)[C@H]2[C@H]2CN(C)C(=NC)N21,inactive
4,Cc1ccc(N/C(C(Cl)=C(Cl)Cl)=C(/Cl)[N+](=O)[O-])c(C)c1,0.818 µM (active)
5,O=C(N/N=C/c1ccc([N+](=O)[O-])o1)c1ccccc1-n1cccc1,1.16 µM (active)
6,NC(=O)CCn1c(C(=O)c2cccc([N+](=O)[O-])c2)c2ccccc2[n+]1[O-],4.1 µM (active)
7,c1csc(-c2ccc(N3CCOCC3)nn2)c1,3.65 µM (active)
8,CC(=O)c1cccc(NC(=O)c2ccc([N+](=O)[O-])o2)c1,1.16 µM (active)
9,CCCCNC(=O)/C(=C\c1ccc([N+](=O)[O-])o1)NC(=O)c1ccccc1,1.03 µM (active)
10,Cc1ccc(OCC(=O)c2cc(C)n(Cc3cccs3)c2C)c([N+](=O)[O-])n1,0.818 µM (active)
11,O=C(COc1cccnc1[N+](=O)[O-])NCc1ccco1,6.5 µM (active)
12,Cc1ccc(OCC(=O)Nc2cc(S(=O)(=O)N3CCOCC3)ccc2Cl)c([N+](=O)[O-])n1,4.1 µM (active)
13,O=C(Cc1cccs1)N/N=C\c1ccc([N+](=O)[O-])s1,2.9 µM (active)
14,COc1ccc2oc(=Nc3ccccc3)c(-c3nc4ccccc4[nH]3)cc2c1,4.1 µM (active)
15,O=C(Nc1nnc(SCC(=O)N2CCOCC2)s1)c1ccccc1Cl,5.79 µM (active)
16,Cn1nc(-c2ccc(Cl)cc2)nc2c(=O)n(C)c(=O)nc1-2,0.13 µM (active)
17,CCc1cccc(NC(=O)CCCSc2nc3ccccc3[nH]2)c1,inactive
18,CC(=O)O[C@]1(C(C)=O)CCC2C3CCC4=C/C(=N/OCC(=O)O)CC[C@]4(C)C3CC[C@@]21C (stereo not given in full),inactive
19,O=[N+]([O-])c1c(Nc2ccc(Br)cc2)ccc2nonc12,2.9 µM (active)
20,COc1ccccc1C1OC2=C(Nc3ccc([N+](=O)[O-])cc3N2)C1=O (stereo not given),3.65 µM (active)
21,O=c1c([N+](=O)[O-])cccn1Cc1ccc(F)cc1Cl,2.31 µM (active)
22,O=[N+]([O-])/C(Cl)=C(/NCCO)C(Cl)=C(Cl)Cl,0.259 µM (active)
23,O=C(Nc1ncc([N+](=O)[O-])s1)c1cccs1,460 nM (active) and 729 nM (active)
24,CC(=O)N1CCc2c(sc(NC(=O)c3ccc([N+](=O)[O-])o3)c2C#N)C1,1.16 µM (active)

row,SMILES,Potency
1,CC(NC(=O)COc1cccnc1[N+](=O)[O-])c1ccc(Cl)cc1 (stereo not given),5.16 µM (active)
2,O=C(Nc1ccc2oc(-c3cccnc3)nc2c1)c1ccc([N+](=O)[O-])o1,0.918 µM (active)
3,CC(=O)c1c(COC(=O)c2ccccc2Cl)nc2ccccc2[n+]1[O-],14.5 µM (active)
4,Nc1nc(Cl)nc2c1ncn2C1CC(O)C(CO)O1 (stereo not given),0.115 µM (active)
5,O=C(Nc1ccc(-c2cn3ccccc3n2)cc1)c1ccco1,8.18 µM (active)
6,CC1CC(C)C(=O)C(C(CC2CC(=O)NC(=O)C2)OC(=O)CC(=O)c2ccccc2)C1 (stereo not given),0.13 µM (active)
7,CS(=O)(=O)N1CCN(c2ccccc2NC(=O)c2ccc([N+](=O)[O-])o2)CC1,1.3 µM (active)
8,Cc1ncc([N+](=O)[O-])n1CCOC(=O)c1ccc(Cl)cc1Cl,0.818 µM (active)
9,COc1cccc2sc(N3CCN(C(=O)c4ccc([N+](=O)[O-])o4)CC3)nc12,2.05 µM (active)
10,COc1nn(C(C)C(=O)N2N=C(C(F)F)CC2(O)C(F)F)cc1[N+](=O)[O-] (stereo not given),0.46 µM (active)
11,Cc1c(Br)c([N+](=O)[O-])nn1C(C)C(=O)Nc1ccc2c(c1)OCO2 (stereo not given),1.16 µM (active)
12,O=C(Nc1ccc2oc(-c3ccncc3)nc2c1)c1ccc([N+](=O)[O-])o1,0.918 µM (active)
13,Cc1cccc(N2CCN(C(=S)Nc3ccc4nc(N5CCN(C)CC5)cc(C)c4c3)CC2)c1C,1.03 µM (active)
14,COc1ccc(-n2nc([N+](=O)[O-])c(=NCCc3ccccc3)n2O)cc1,1.16 µM (active)
15,CSCCC(NS(=O)(=O)c1ccc2c(c1)OCCO2)C(=O)N(C)Cc1ccccc1F (stereo not given),inactive
16,O=C(NC1CCS(=O)(=O)C1)c1ccc(N2CCCCC2)c([N+](=O)[O-])c1 (stereo not given),2.31 µM (active)
17,O=C(Nc1ccccc1)Nc1ncc([N+](=O)[O-])s1,4.1 µM (active)
18,CC(=O)O[C@@H]1[C@@H](OC(C)=O)[C@H](n2ccc3cc([N+](=O)[O-])ccc32)OC[C@@H]1OC(C)=O,0.259 µM (active)
19,COc1cc2nc(CN(C)Cc3ccc(C(C)(C)C)cc3)[nH]c(=O)c2cc1OC,5.16 µM (active)
20,COc1ccc(CNC(=O)CSc2ccsc2[N+](=O)[O-])cc1,1.63 µM (active)
21,O=[n+]1c2c(n([O-])c3cc(Br)ccc31)CCCC2,2.31 µM (active)
22,CC(=O)c1c(C)[nH]c(C(=O)OCC(=O)Nc2cc(Cl)ccc2[N+](=O)[O-])c1C,2.31 µM (active)
23,COc1ccccc1CNC(=O)CSc1ccsc1[N+](=O)[O-],1.45 µM (active)
24,Nc1nonc1OCCN1CCN(c2ccc([N+](=O)[O-])c3cccnc23)CC1,1.83 µM (active)

row,SMILES,Potency
1,COc1ccccc1NC(=O)c1ccc([N+](=O)[O-])o1,1.45 µM (active)
2,CCCCCCSc1ccc([C@H]2N[C@@](Cc3ccccc3)(C(=O)OC)[C@H]3C(=O)N(C)C(=O)[C@@H]23)cc1,inactive
3,COc1cc2nc(N3CCCN(C)CC3)nc(NC3CCCCC3)c2cc1OC,0.65 µM (active)
4,COc1ccc(-c2nnc(NC(=O)c3ccc([N+](=O)[O-])o3)o2)c(OC)c1,2.05 µM (active)
5,Cc1cccc(-c2nnc(SCc3cc(=O)[nH]c4ccccc34)n2C)c1,inactive
6,Cc1ncc([N+](=O)[O-])n1CCOC(=O)Nc1ccc([N+](=O)[O-])cc1,0.146 µM (active)
7,C[C@H](CO)N1C[C@H](C)[C@H](CN(C)C(=O)Nc2ccc(C(F)(F)F)cc2)Oc2c(NC(=O)c3ccncc3)cccc2C1=O,inactive
8,CC1=NN(c2nc3ccccc3[nH]2)C(=O)/C1=C/N(C)C,3.65 µM (active)
9,CC(=O)Nc1ccc(S(=O)(=O)N(CCc2ccccc2)CC(=O)N/N=C/c2ccc(C(=O)O)cc2)cc1,inactive
10,Cc1ccc(S(=O)(=O)Nc2ccc(C(OC(=O)c3ccccc3[N+](=O)[O-])(C(F)(F)F)C(F)(F)F)cc2)cc1,3.65 µM (active)
11,O=c1c([N+](=O)[O-])cccn1Cc1ccccc1Cl,4.1 µM (active)
12,CCC(=O)N1CCN(c2ccc(NC(=O)c3ccc([N+](=O)[O-])o3)cc2Cl)CC1,0.65 µM (active)
13,CC(C)(C)C(=O)N1CCN(c2ccc(NC(=O)c3ccc([N+](=O)[O-])o3)cc2)CC1,1.45 µM (active)
14,COc1ccc(OC)c(CCNC(=O)CSc2ccsc2[N+](=O)[O-])c1,0.729 µM (active)
15,Fc1cc2[nH]cnc2cc1Cl,inactive
16,CC(C)Cn1c(=S)[nH]c2cc(C(=O)NCc3ccccc3F)ccc2c1=O,inactive
17,COc1cc(CNc2nnnn2C)cc(OC)c1OC,inactive
18,COc1cccc(/C=C2\Oc3ccc(O)cc3C2=O)c1O,3.26 µM (active)
19,N=C1C(c2ccccc2)=C(O)CN1c1cccc(S(=O)(=O)N2CCOCC2)c1,inactive
20,COc1cccc(NC(=O)COc2cccnc2[N+](=O)[O-])c1,4.6 µM (active)
21,COc1cc(C(=O)/C=C/c2cccnc2)c([N+](=O)[O-])cc1OC,4.6 µM (active)
22,COC(=O)Nc1nc2ccc(C(=O)c3cccs3)cc2[nH]1,0.23 µM (active)
23,Cc1oc2c(c1C(=O)N1CCOCC1)C(=O)c1ccccc1C2=O,3.26 µM (active)
